Sampled rows, rich in hits. Any-hit rate of the full collection: about 7.4%.
CRE Fsk mod: Cell signaling CRE-BLA (Fsk stim); CHO CRE-bla reporter (cAMP response element driving beta-lactamase), forskolin EC10, beta-lactamase ratio; AID 662, 2007; Potency, µM (titrated, usually from 38.2 µM), actives largely listed as activators; 2.5% of 71,000 active; active = well fitted activation curve with a large enough effect in the signal ratio, with a control signal flat, not every such curve was filed as active; inconclusive = small, poorly fitted or top-dose-only effect, or effect the other way, or a change in a side signal; the % refers to the signal ratio
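Beta-lactamase reporter under a cAMP responsive element in CHO cells; compounds tested in titration series against EC10 NKH 477, 3 h at 37 °C. Read-out: CCF4 FRET ratio 460nm/530nm (excitation 405nm) giving %Activity, fitted to AC50.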
Tau filament bind: qHTS Assay for Tau Filament Binding; AID 596, 2007; 2% of 71,000 active; recombinant tau filaments, thioflavin S fluorescence, 15 h; filaments grown with octadecylsulfate alongside compound; Microtubule-associated protein tau (Homo sapiens), P10636; Potency, µM (series often up to 57.1 µM);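 also: actives lower thioflavin S fluorescence by blocking filaments or displacing dye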
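Thioflavine S fluorescence (ex 450, em 510 nm) reports filaments formed from 1 uM human tau plus 30 uM ODS over 15 h at 37 C (10 mM HEPES pH 7.4, 100 mM NaCl, 5 mM DTT); compounds displacing dye or blocking filaments lower signal.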
ERK AVP inh: qHTS Assay for Inhibitors of the ERK Signaling Pathway using a Homogeneous Screening Assay. Potency, µM (top dose mostly 57.5 µM), actives largely listed as inhibitors. 0.99% of 72,000 active. HEK293-V1b, vasopressin-stimulated pERK AlphaScreen. AID 995, 2007; also: nearly all actives have a fitted effect of over 55% in size
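qHTS, compounds titrated on V1b-expressing HEK293 cells. Preincubation 30 min at 37C, vasopressin 25 nM for 5 min, lysis 10 min, bead incubation 5 hr at room temperature.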
TSHR ag: qHTS Assay for Agonists of the Thyroid Stimulating Hormone Receptor; Thyrotropin receptor (Homo sapiens), P16473; HEK293-CNG-TSHR cells (CNG channel as cAMP sensor), membrane potential dye, cAMP; Potency, µM (series often up to 57.1 µM), most hits filed as activators; 0.48% of 73,000 active; AID 926, 2007; active = well fitted activation curve with a large enough effect in the main read-out, with a control signal flat, not every such curve was filed as active; inconclusive = small, poorly fitted or top-dose-only effect, or a change in a side signal; inactive = no such curve, though single readings can be large or run the other way; reference of the percent scale not stated here;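 also: the control signal comes from parental cells without the receptor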
Target sequence (P16473 whole entry, looked up): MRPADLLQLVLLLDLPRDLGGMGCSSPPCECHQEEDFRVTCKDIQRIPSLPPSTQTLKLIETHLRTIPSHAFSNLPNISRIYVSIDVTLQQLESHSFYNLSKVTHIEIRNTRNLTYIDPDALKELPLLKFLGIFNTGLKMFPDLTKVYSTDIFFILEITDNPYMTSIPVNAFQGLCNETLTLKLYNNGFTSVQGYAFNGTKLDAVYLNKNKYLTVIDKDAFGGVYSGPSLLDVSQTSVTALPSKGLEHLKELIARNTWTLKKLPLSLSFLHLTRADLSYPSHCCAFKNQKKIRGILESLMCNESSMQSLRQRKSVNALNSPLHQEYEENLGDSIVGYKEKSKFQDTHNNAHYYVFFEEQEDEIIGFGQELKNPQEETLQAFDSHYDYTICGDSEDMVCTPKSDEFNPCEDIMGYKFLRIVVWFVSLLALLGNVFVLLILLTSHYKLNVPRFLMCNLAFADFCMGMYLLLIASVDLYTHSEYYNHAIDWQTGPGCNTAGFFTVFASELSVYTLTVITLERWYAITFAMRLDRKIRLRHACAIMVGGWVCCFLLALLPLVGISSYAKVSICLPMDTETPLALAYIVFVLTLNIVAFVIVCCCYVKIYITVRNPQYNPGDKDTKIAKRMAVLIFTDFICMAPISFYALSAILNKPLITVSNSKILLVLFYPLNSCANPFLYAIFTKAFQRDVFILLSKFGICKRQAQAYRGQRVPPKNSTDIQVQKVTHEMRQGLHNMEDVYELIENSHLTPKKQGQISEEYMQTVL
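HEK 293 cells stably expressing TSHR and a modified CNG channel, with CNG-only parental cells as counterscreen, were preloaded 60 min at room temperature with membrane potential dye containing 100 uM RO 20-1724. Compound exposure was 30 min, and depolarization was read as fluorescence at 590 nm.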
HEK293 cAMP cs: qHTS Assay for Agonists of the Thyroid Stimulating Hormone Receptor: Activators of Intracellular cAMP Concentrations in Parental HEK 293; parental HEK293 CNG cAMP sensor, membrane potential fluorescence; Potency, µM (highest dose often 57.1 µM), actives largely listed as activators; 2.5% of 73,000 active; AID 938, 2007; also: nearly all actives have a fitted effect of over 55% in size
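Parental HEK 293 cells stably expressing a modified CNG channel (no TSHR) report cAMP rise as membrane depolarization. Membrane potential dye with 100 uM RO 20-1724 was loaded for 60 min at room temperature, then compound added for 30 min; fluorescence read at 590 nm.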
Hits are given with their value; 0 = inactive; ? = inconclusive; - = no result shown; [ ] = remark or other dose. Unless noted, calls follow the shape of the dose curve; as a rule, active = well fitted curve in the direction sought with a large enough effect; inconclusive = small, poorly fitted or top-dose-only effect, or another doubt; inactive = no such curve, though single readings can be large; an effect the other way counts as inactive or inconclusive.

SMILES	CRE Fsk mod	Tau filament bind	ERK AVP inh	TSHR ag	HEK293 cAMP cs
CCOC(=O)N1CCN(C(=O)CC(=O)Nc2ccc3nc4n(c(=O)c3c2)CCCCC4)CC1	0	0	0	0	0
COc1ccc(N2CCN(c3nc(NCCc4ccc(OC)c(OC)c4)nc(OC)n3)CC2)cc1	3.2µM	0	16µM	?	?
COc1ccc(C2=C(N)c3ccccc3C2=O)cc1	0	?	0	?	?
CCN1CCC[C@@H]1CNC(=O)c1c(OC)ccc(I)c1O	0	0	-	0	0
COc1cc(-c2nn3c(Cc4ccccc4)nnc3s2)cc(OC)c1OC	0.79µM	0	0	-	0
O=C(Nc1ccccc1)NC1(C(=O)NCc2ccc3c(c2)OCO3)CCCCC1	0	0	0	0	0
Oc1ccc(Br)cc1-c1nc2cnccn2c1NC1CCCC1	?	0	32µM	-	0
CCCc1nc2oc3c(NCC4CCCO4)ncnc3c2c2c1COC(C)(C)C2 (configuration not stated)	?	0	0	0	0
COc1cccc(-c2nccc(NCc3cccs3)n2)c1	0	0	0	?	?
COC(=O)C/C=C\[C@@H](C)[C@@H](/C=N\O[C@@H](C)c1cn([C@H]2COC[C@H]2O)nn1)OC	-	-	0[11.5 µM]	0[11.4 µM]	0[11.4 µM]
CN(C)C=Nc1ncc2c3ccccc3n(Cc3ccccc3)c2c1C#N	?	0	0	?	31.6µM
Cc1ccc(-c2cc(C(F)(F)F)n3ncc(C(=O)N4CCN(C)CC4)c3n2)cc1	?	4µM	0	0[11.4 µM]	0[11.4 µM]
CSc1nc(NC(C)C)nc(N2CCOCC2)n1	?	0	?	0	0
Cn1c(=O)c(-c2ccccc2)nc2cnc(N3CCOCC3)nc21	?	0	0	0	0
COc1ccc(-c2noc(-c3ccccc3C(=O)Nc3cccc(OC)c3)n2)cc1	0	0	0	?	13µM
COc1ccc(-c2nc3cnc(N4CCOCC4)nc3n(-c3ccc(OC)cc3)c2=O)cc1	?	0	0	0	0
CCOC(=O)c1cnc(-n2cc(C)cn2)nc1NCc1ccc2c(c1)OCO2	2.5µM	0	0	?	?
CCOC(=O)C1CCN(S(=O)(=O)c2cccc(-c3cn4cccc(C)c4n3)c2)CC1	?	0	20µM	?	?
CCNc1ncc2nc(-c3cn(C)c4ccccc34)c(=O)n(C)c2n1	?	0	0	0	0
CCNc1ncc2nc(-c3ccccc3)c(=O)n(Cc3cccc(OC)c3)c2n1	?	0	0	-	0
O=c1c(-c2ccc(Cl)cc2)nc2cnc(N3CCNCC3)nc2n1CCc1ccccc1	?	0	0	0	0
Cc1nn(Cc2ccccc2)c(C)c1NC(=O)c1cc2nc(-c3ccco3)cc(C(F)(F)F)n2n1	?	16µM	?	0	0
Cc1cc(C)nc(N2CCCC(C(=O)Nc3ccc4nc(C)c(C)nc4c3)C2)n1 (configuration not stated)	6.3µM	0	0	0	0
Cc1cc(C(=O)CSC(=S)SC(C)(C)C)ccc1Cl	0[7.6 µM]	0[11.4 µM]	0[11.5 µM]	0[11.4 µM]	0[11.4 µM]
COc1cc(C(=O)OCc2cc3ccccc3[nH]c2=O)cc(OC)c1OC	3.2µM	0	0	0	0
SMILES	CRE Fsk mod	Tau filament bind	ERK AVP inh	TSHR ag	HEK293 cAMP cs
COC(=O)[C@H](C)[C@@H]1C[C@@]1(C)[C@@H](NC(=O)OCc1ccccc1)c1ccccc1	0	0	0	?	16µM
c1ccc(CCNc2c3c(nc4ncnn24)CCC3)cc1	0	0	?	?	6.3µM
COc1ccc(O[C@H]2C=C[C@@H](c3ccccc3)O[C@H]2COC(=O)N2CCCCC2)cc1	-	-	0[11.5 µM]	0[11.4 µM]	0[11.4 µM]
O=C(COC(=O)c1ccccn1)Nc1ccccc1Cl	0	0	0	0	0
CCN1CCN(C(CNC(=O)c2ccc3c(c2)OCO3)c2cccnc2)CC1 (configuration not stated)	12.6µM	0	-	0	0
C/C(=N/Nc1nc(C)cc(=O)[nH]1)C(=O)O	0[7.6 µM]	0[11.4 µM]	0[11.5 µM]	0[11.4 µM]	0[11.4 µM]
CCOC(=O)C(C)Oc1cccc2c(=O)n(CC(=O)Nc3ccc4c(c3)OCCO4)ccc12 (configuration not stated)	10µM	0	-	?	?
C[C@H](CCC(=O)O)[C@H]1CC[C@]2(C)[C@@H]3C(=O)C[C@H]4C(C)(C)[C@@H](O)CC[C@]4(C)[C@H]3C(=O)C[C@@]12C	0[7.6 µM]	0[11.4 µM]	0[11.5 µM]	0[11.4 µM]	0[11.4 µM]
NCCC[C@@H](CC(=O)N[C@@H]1CCNC[C@H]1C(=O)N[C@H](CC(=O)N[C@@H](CCC(=O)O)CC(=O)O)Cc1ccccc1)NC(=O)C[C@H](Cc1c[nH]c2ccccc12)NC(=O)[C@@H]1CNCC[C@H]1N	0	0	-	?	?
Cn1c(=O)c(-c2ccc(F)cc2)nc2cnc(N3CCOCC3)nc21	2.5µM	0	0	?	?
CCC/C=C(\CCC)C(NS(=O)(=O)c1ccc(C(F)(F)F)cc1)c1ccc(-c2ccccc2)cc1 (configuration not stated)	0	0	0	0	0
CC(C)C[C@@H](CC(=O)N[C@H](CC(=O)N[C@@H]1CCNC[C@H]1C(=O)N[C@H](CC(=O)N[C@@H](CCC(=O)O)CC(=O)O)Cc1c[nH]c2ccccc12)C(C)C)NC(=O)[C@@H]1CNCC[C@H]1N	0	0	-	0	0
CN(C)CC(C)(C)CNC(=O)c1ccc(Cc2nc3ccccc3[nH]2)cc1	-	-	-	0	0
Cc1cc(NC(=O)CSc2nc3ccccc3c(=O)n2C2CCCC2)no1	13µM	0	0	-	0
O=c1c2ccccc2oc2cc(O)c([C@@H]3COC[C@@H](CO)[C@@H](O)[C@@H](O)[C@H]3O)c(O)c12	?	?	-	0	0
CC(C)(C)Nc1nc(SCc2ccccc2)nc(N2CCOCC2)n1	2.5µM	0	0	0	0
CC(C)CC(c1nnnn1C(C)(C)C)N1CCN(C2CCCC2)CC1 (configuration not stated)	0	0	0	?	13µM
Cc1cc(C(=O)OCC(=O)NCc2ccco2)c(C)n1-c1ccc(F)cc1	?	0	0	?	15.8µM
O=C(O)Cn1c(=O)oc2cc(S(=O)(=O)NC3CCCCC3)ccc21	0	0	-	0	0
COc1ccc(-c2nnc(SCC(=O)N3CCc4ccccc4C3)o2)cc1	?	0	0	?	25µM
CC(C)c1cc(C(F)(F)F)nc(NNc2nc(C(C)C)cc(C(F)(F)F)n2)n1	0[7.6 µM]	0[11.4 µM]	0[11.5 µM]	?	5.01µM
COC(=O)[C@@H](NC(=O)c1cc(-c2ccccc2)nc2ccccc12)c1ccccc1	0	0	-	?	3.2µM
CCCn1c(=O)c2ccccc2n2c(SCc3c(C(=O)OCC)oc4ccccc34)nnc12	0	0	0	?	16µM
N#Cc1ccccc1-c1ccc2ncnc(NC3CC3)c2c1	?	0	0	0	0
Cc1cc(C(=O)CSc2nncs2)c(C)n1-c1ccc2c(c1)OCO2	0	0	32µM	?	?
CC(c1ccccc1)N1CC(C(=O)N2CCN(c3ccccc3)CC2)CC1=O (configuration not stated)	0	0	25µM	0	0
C=CC(=O)OCCOCCOC(=O)C=C	?	0	0	?	0
COc1ccc(N2CCN(Cc3nc(-c4ccc(Cl)cc4Cl)no3)CC2)cc1	0	12.6µM	0	0	0

Screening results (PubChem)
